About 83,000 compounds went through this panel and 20% of them were active in at least one assay; those are over-represented in the sample as a whole.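 A percent growth of 40 corresponds to 60% growth inhibition; 0 means no net growth; -100 means all cells died. Active threshold: below 10.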 Values without a mark were called inactive. Active and inactive are the calls of the source.
What follows are compounds tested on NCI/ADR-RES ovarian (assay: NCI-60 one-dose screen, 48 h (100 = growth as untreated, 0 = no growth, -100 = all killed)). Conditions: 10 µM.

SMILES | growth
CCOC(=O)c1cc(C(=O)c2cc(OC)c(OC)c(OC)c2)n2ncc3ccccc3c12 | 63.6%
Cc1c(Cl)cccc1NC(=O)CCCl | 105%
Cc1ccc(S(=O)(=O)N(C)CCCCCC(=O)O)cc1 | 98.6%
COc1cc(-c2nn(-c3cccc(NC(=O)NCCNS(=O)(=O)c4ccc(Cl)cc4)c3)cc2-c2ccncc2)ccc1Cl | 71%
CC(=O)Oc1cc(OC(C)=O)c2ccccc2c1OC(C)=O | 88.9%
COc1cc(-c2nn(-c3cccc(NC(=O)CN4CCOCC4)c3)cc2-c2cccnc2)ccc1Cl | 59%
Cc1ccc(NCCNCC(C)(C)O)c2c(=O)c3ccc(Cl)cc3sc12 | 45.9%
COC(=O)C1(O)NC(=C(C#N)C#N)C(C#N)=C1C(=O)c1ccc(OC)c(OC)c1 (stereo not given) | 106%
CCN(CC)CCOc1ccc2c(c1O)C(=O)c1ccccc1C2=O | 72%
COc1cc(-c2nn(-c3ccc(NC(=O)NCCCNC(=O)c4ccccc4)cc3)cc2-c2ccncc2)ccc1Cl | 69.4%
COc1ccc2nc(-c3ccc(Cl)cc3)cc(-c3nnc(SC/C(=N\O)c4ccccc4)n3-c3ccccc3)c2c1 | 88.2%
CCOS(=O)(=O)c1c(C(C)C)cc(C(C)C)cc1C(C)C | 103%
O=S(=O)(O)c1cccc(Nc2ccc3ccccc3c2)c1 | 97.4%
CN(C)CCCSc1ccccc1NC1=C(Cl)C(=O)C(Nc2ccccc2SCCCN(C)C)=C(Cl)C1=O | 72.4%
Brc1ccc2c(c1)-c1ccccc1C1=NCCN12 | -18% (active)
CC(C)CCN(CCC(C)C)CC(=O)Nc1ccc(S(=O)(=O)c2ccc(NC(=O)CN(CCC(C)C)CCC(C)C)cc2)cc1 | 59.3%
CCNCC(=O)Nc1ccc(C(=O)OCC)cc1 | 103%
O=C(NCCCNS(=O)(=O)c1ccc(Cl)cc1)Nc1ccc(-n2cc(-c3ccncc3)c(-c3ccc(Cl)c(O)c3)n2)cc1 | 76.8%
C1CN(CC2CCC(CN3CCOCC3)O2)CCO1 (stereo not given) | 101%
CCN(CC)CC(=O)N(CC)c1ccc(C)c(Cl)c1 | 102%

SMILES | growth
CC(CN(C)C)Oc1ccc(OC(C)CN(C)C)c2c1C(=O)c1ccccc1C2=O (stereo not given) | 94.5%
O=C1c2ccccc2C(=O)c2c1ccc(C(Br)Br)c2[N+](=O)[O-] | 50.3%
COc1cc(-c2nn(-c3cccc(NC(=O)CCN4CCN(c5ccccc5)CC4)c3)cc2-c2ccncc2)ccc1Cl | 21%
O=C(Nc1ccc(F)cc1)c1cc2ccccc2cc1O | 75.9%
O=C(Nc1ccc2c(O)cc(S(=O)(=O)O)cc2c1)c1ccc([N+](=O)[O-])cc1 | 100%
CN(C)CCCOc1cccc(NC2=C(Cl)C(=O)C(Nc3cccc(OCCCN(C)C)c3)=C(Cl)C2=O)c1 | 74.7%
COc1cc(OC)c2c(=O)c(O)c(-c3ccccc3)oc2c1 | 65.9%
CC(=O)Nc1ccc(CC[C@H]2CCC/C=C/[C@@H]3C[C@H](O)C[C@H]3[C@H](O)/C=C/C(=O)O2)cc1 | 18.7%
Nc1ncnc2c1ncn2C1(CO)OCC(O)C(O)C1O (stereo not given) | 98.6%
O=C(Nc1cccc2c1CCCC2)c1cc2ccccc2cc1O | 11.7%
CN(C)CCCOc1ccccc1NC1=C(Cl)C(=O)C(Nc2ccccc2OCCCN(C)C)=C(Cl)C1=O | 78.5%
O=C(N/N=C/c1ccc([N+](=O)[O-])cc1)c1ccccc1Nc1cccc(C(F)(F)F)c1 | 91.4%
NNC(=O)Oc1c(Cl)cc(Cl)cc1[N+](=O)[O-] | 101%
Nc1ccc(/C=N/Nc2ccnc3c(O)cccc23)c2cccnc12 | 30.6%
O=S(=O)(O)c1ccc(Cl)cc1 | 99%
COc1cc(-c2nn(-c3cccc(NC(=O)NCCNC(=O)c4cccc(C(F)(F)F)c4)c3)cc2-c2ccncc2)ccc1Cl | 80.3%
CCOC(=O)c1cc(C(=O)c2cc(OC)c(OC)c(OC)c2)n2ccc(-c3cc[n+](CC(=O)c4cc(OC)c(OC)c(OC)c4)cc3)cc12 | 94.4%
CCOC(=O)c1cc(C(=O)c2cc(OC)c(OC)c(OC)c2)n2nc(C)ccc12 | 20.9%
CCOC(=O)c1cc(C(=O)c2ccc(Cl)cc2)n2ccc(-c3cc[n+](CC(=O)c4ccc(OC)cc4)cc3)cc12 | 88.8%
C/C=C/CSC(C)(C)C(=O)NC | 108%
